# Measured values reported in PMC5540273 (PLoS ONE, 2017).
# Where two headings read alike, the source gives them in different places.
# Experiments:
# [1] = tested on: PRKD3; details: concentration: 1 μM, replicates: in singlicate; n = 1
# [2] = tested on: PRKG1; details: n = 1
# [3] = tested on: PRKG2; details: concentration: 1 μM, replicates: in singlicate; n = 1
# [4] = tested on: T1, PRKR; details: concentration: 1 μM, replicates: in singlicate; n = 1
# T1 construct: gene EIF2AK2
# [5] = tested on: PRKX; details: n = 1
# [6] = tested on: PRP4; details: concentration: 1 μM, replicates: in singlicate; n = 1
# [7] = tested on: T2, PYK2; details: concentration: 1 μM, replicates: in singlicate; n = 1
# T2 construct: gene PTK2B
# [8] = tested on: QSK; details: concentration: 1 μM, replicates: in singlicate; n = 1
# [9] = tested on: RAF1; details: concentration: 1 μM, replicates: in singlicate; n = 1
# [10] = tested on: RET; details: concentration: 1 μM, replicates: in singlicate; n = 1
# [11] = tested on: RIOK1; details: concentration: 1 μM, replicates: in singlicate; n = 1
# [12] = tested on: RIOK2; details: concentration: 1 μM, replicates: in singlicate; n = 1
# [13] = tested on: RIOK3; details: concentration: 1 μM, replicates: in singlicate; n = 1
# [14] = tested on: RIPK1; details: concentration: 1 μM, replicates: in singlicate; n = 1
# [15] = tested on: RIPK2; details: concentration: 1 μM, replicates: in singlicate; n = 1
# [16] = tested on: RIPK4; details: concentration: 1 μM, replicates: in singlicate; n = 1
# [17] = tested on: RIPK5; details: concentration: 1 μM, replicates: in singlicate; n = 1
# [18] = tested on: ROCK1; details: concentration: 1 μM, replicates: in singlicate; n = 1
# [19] = tested on: ROCK2; details: n = 1
# [20] = tested on: ROS1; details: concentration: 1 μM, replicates: in singlicate; n = 1
# [21] = concentration: 1 μM, replicates: in singlicate
# 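Also: KINOMEscan kinase panel screen.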
structure (smiles),measurement,setting,value
COc1cc(Nc2nccc(N3CCC(NC(=O)c4cc5ccccc5s4)C3)n2)cc(OC)c1OC (stereo not drawn) [GSK1379760],%Inh,[1],0%
same,%Inh,[2]; [21],9%
same,%Inh,[3],7%
same,%Inh,[4],8%
same,%Inh,[5]; [21],24%
same,%Inh,[6],48%
same,%Inh,[7],0%
same,%Inh,[8],100%
same,%Inh,[9],15%
same,%Inh,[10],21%
same,%Inh,[11],76%
same,%Inh,[12],14%
same,%Inh,[13],53%
same,%Inh,[14],24%
same,%Inh,[15],7%
same,%Inh,[16],0%
same,%Inh,[17],0%
same,%Inh,[18],0%
same,%Inh,[19]; [21],14%
same,%Inh,[20],45%
CCn1c(-c2nonc2N)nc2c(C#CC(C)(C)O)ncc(OCCCCN)c21.O=C(O)C(F)(F)F.O=C(O)C(F)(F)F [GSK507274],%Inh,[1],0%
same,%Inh,[2]; 1 µM,64%
same,%Inh,[3],96%
same,%Inh,[4],0%
same,%Inh,[5]; 1 µM,94.1%
same,%Inh,[6],2%
same,%Inh,[7],0%
same,%Inh,[8],5%
same,%Inh,[9],13%
same,%Inh,[10],1%
same,%Inh,[11],16%
same,%Inh,[12],0%
same,%Inh,[13],0%
same,%Inh,[14],0%
same,%Inh,[15],18%
same,%Inh,[16],0%
same,%Inh,[17],4%
same,%Inh,[18],97.2%
same,%Inh,[19]; 1 µM,95.3%
same,%Inh,[20],0%
COc1cccc(-c2ccc3c(NC(=O)C4CC4)n[nH]c3n2)c1 [SB-710903],%Inh,[1],0%
same,%Inh,[2]; [21],0%
same,%Inh,[3],0%
same,%Inh,[4],0%
same,%Inh,[5]; [21],0%
same,%Inh,[6],70%
same,%Inh,[7],6%
same,%Inh,[8],0%
same,%Inh,[9],12%
same,%Inh,[10],6%
same,%Inh,[11],38%
same,%Inh,[12],0%
same,%Inh,[13],0%
same,%Inh,[14],99.5%
same,%Inh,[15],15%
same,%Inh,[16],27%
same,%Inh,[17],1%
same,%Inh,[18],38%
same,%Inh,[19]; [21],49%
same,%Inh,[20],0%
CN1CCN(Cc2cccc(-c3ccc4c(Nc5ccc(Oc6ccccc6)cc5)ccnc4c3)c2)CC1 [GW578342],%Inh,[1],0%
same,%Inh,[2]; [21],0%
same,%Inh,[3],0%
same,%Inh,[4],0%
same,%Inh,[5]; [21],6%
same,%Inh,[6],27%
same,%Inh,[7],0%
same,%Inh,[8],9%
same,%Inh,[9],0%
same,%Inh,[10],48%
same,%Inh,[11],21%
same,%Inh,[12],0%
same,%Inh,[13],32%
same,%Inh,[14],0%
same,%Inh,[15],98.6%
same,%Inh,[16],0%
same,%Inh,[17],0%
same,%Inh,[18],25%
same,%Inh,[19]; [21],20%
same,%Inh,[20],0%
O=C(O)C(F)(F)F.O=C(O)C(F)(F)F.O=c1[nH]ccc2nc(N[C@@H]3CCCNC3)nc(Nc3ccc(S(=O)(=O)N4CCOCC4)cc3)c12 [GSK2177277],%Inh,[1],100%
same,%Inh,[2]; [21],66%
same,%Inh,[3],96.5%
same,%Inh,[4],86%
same,%Inh,[5]; [21],94.6%
same,%Inh,[6],92.9%
same,%Inh,[7],98.9%
same,%Inh,[8],85%
same,%Inh,[9],0%
same,%Inh,[10],99.9%
same,%Inh,[11],100%
same,%Inh,[12],65%
same,%Inh,[13],82%
same,%Inh,[14],0%
same,%Inh,[15],0%
same,%Inh,[16],95.9%
same,%Inh,[17],98.3%
same,%Inh,[18],99.6%
same,%Inh,[19]; [21],92.8%
same,%Inh,[20],71%
CNC(=O)c1ccccc1Nc1nc(Nc2ccc(N3CCOCC3)cc2)ncc1Cl.Cl [GSK1576028],%Inh,[1],81%
same,%Inh,[2]; [21],74%
same,%Inh,[3],88%
same,%Inh,[4],72%
same,%Inh,[5]; [21],17%
same,%Inh,[6],77%
same,%Inh,[7],99.7%
same,%Inh,[8],18%
same,%Inh,[9],0%
same,%Inh,[10],100%
same,%Inh,[11],100%
same,%Inh,[12],90.7%
same,%Inh,[13],100%
same,%Inh,[14],36%
same,%Inh,[15],35%
same,%Inh,[16],79%
same,%Inh,[17],80%
same,%Inh,[18],53%
same,%Inh,[19]; [21],37%
same,%Inh,[20],90.9%
O=C(Nc1cccc(-c2nn3ccccc3c2-c2ccnc(Nc3cccc(C(F)(F)F)c3)n2)c1)c1c(F)cccc1F [GSK292658],%Inh,[1],29%
same,%Inh,[2]; [21],3%
same,%Inh,[3],0%
same,%Inh,[4],0%
same,%Inh,[5]; [21],8%
same,%Inh,[6],5%
same,%Inh,[7],0%
same,%Inh,[8],2%
same,%Inh,[9],72%
same,%Inh,[10],73%
same,%Inh,[11],17%
same,%Inh,[12],6%
same,%Inh,[13],0%
same,%Inh,[14],7%
same,%Inh,[15],63%
same,%Inh,[16],0%
same,%Inh,[17],0%
same,%Inh,[18],0%
same,%Inh,[19]; [21],1%
same,%Inh,[20],0%
O=C(NC1CCN(c2ccnc(Nc3ccc(F)cc3)n2)C1)c1cc2ccccc2s1 (stereo not drawn) [GSK1379716],%Inh,[1],9%
same,%Inh,[2]; [21],7%
same,%Inh,[3],0%
same,%Inh,[4],0%
same,%Inh,[5]; [21],4%
same,%Inh,[6],45%
same,%Inh,[7],15%
same,%Inh,[8],10%
same,%Inh,[9],17%
same,%Inh,[10],10%
same,%Inh,[11],27%
same,%Inh,[12],0%
same,%Inh,[13],33%
same,%Inh,[14],0%
same,%Inh,[15],9%
same,%Inh,[16],3%
same,%Inh,[17],13%
same,%Inh,[18],39%
same,%Inh,[19]; [21],29%
same,%Inh,[20],36%
Cc1ccc(S(=O)(=O)Nc2ccc(Nc3nccc(Nc4cccc5[nH]ncc45)n3)cc2)cc1 [GSK581271],%Inh,[1],0%
same,%Inh,[2]; [21],0%
same,%Inh,[3],5%
same,%Inh,[4],0%
same,%Inh,[5]; [21],6%
same,%Inh,[6],53%
same,%Inh,[7],12%
same,%Inh,[8],6%
same,%Inh,[9],10%
same,%Inh,[10],8%
same,%Inh,[11],78%
same,%Inh,[12],40%
same,%Inh,[13],34%
same,%Inh,[14],5%
same,%Inh,[15],69%
same,%Inh,[16],0%
same,%Inh,[17],0%
same,%Inh,[18],0%
same,%Inh,[19]; [21],8%
same,%Inh,[20],25%
